Measurements from PubChem BioAssay.
The source made the active and inactive calls.

Assays:
[1] = tested on: Human papillomavirus type 1a protein E7 (residues 44-93); assay: small molecules binding HPV E7 44-93 – biochemical, small-molecule microarray, residues 44-93, 635 nm fluorescence, primary screen (AID 1108); conditions: fluorescence 635 nm, higher = more signal;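 further: E7 fragment applied at 1 µg/mL in TBST for 1 h at 4 C; score combines spot fluorescence with its signal to noise ratio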
[2] = hepatitis C replication reporter changes, two-sided – Huh7 cells, luciferase reporter, HCV replication inhibitor project, primary screen (AID 1109); conditions: Huh7 HCV replicon luciferase reporter, 48 h; higher = more signal;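 further: huh7 hepatoma cells harbouring a luciferase neomycin HCV replicon reporter; luciferase luminescence as measure of HCV replicon replication; test concentration not given here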
[3] = molecular target: Left-right determination factor 2 (Homo sapiens) (UniProt O00292); assay: small molecules binding LEFTY2 protein – biochemical, small-molecule microarray, 635 nm fluorescence scan, primary screen (AID 1110); conditions: higher = more signal
[4] = molecular target: Calmodulin-1 (Homo sapiens) (UniProt P0DP23); assay: small molecules binding calmodulin-1 with EGTA – biochemical, small-molecule microarray, Cy5-labelled CALM1, profiling panel (AID 1111); conditions: Cy5-CALM1 binding fluorescence, higher = more signal;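 further: labelled calmodulin applied in Tris saline Tween buffer holding calcium plus EGTA and DTT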
[5] = molecular target: Calmodulin-1 (Homo sapiens) (UniProt P0DP23); assay: small molecules binding Ca-loaded calmodulin-1 – biochemical, small-molecule microarray, Cy5-labelled CALM1, plus calcium, artefact control for SMM control-protein annotation, profiling panel (AID 1112); conditions: Cy5-CALM1 binding fluorescence, higher = more signal;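 further: score merges spot fluorescence with signal to noise from triplicate slides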
[6] = probe aWnt5a binding to arrayed compounds – biochemical, biotinylated probe, 635/667 nm fluorescence, primary screen (AID 1113); conditions: small-molecule microarray, higher = more signal;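 further: score merges 667 nm fluorescence intensity with signal-to-noise per printed feature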
[7] = probe aShh binding to arrayed compounds – biochemical, biotinylated probe, 635/667 nm fluorescence, primary screen (AID 1114); conditions: small-molecule microarray, higher = more signal;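 further: probe is biotin-labelled aShh protein from a stem cell growth factor screen; measures binding of labelled protein to compounds printed on the slide; score merges feature fluorescence at 667 nm with signal-to-noise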
[8] = probe aNog binding to arrayed compounds – biochemical, biotinylated probe, 635/667 nm fluorescence, primary screen (AID 1115); conditions: small-molecule microarray, higher = more signal;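 further: probe is biotinylated aNog protein used at 0.15 µg/mL for 1 h at 4 C; z-score combines 667 nm fluorescence of each spot with its signal to noise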
[9] = molecular target: Torsin-1A-interacting protein 1 (Homo sapiens) (UniProt Q5JTV8); assay: compound microarray binding of lysate hLAP1 – cell lysate, small-molecule microarray, COS7 lysate, 635/667 nm fluorescence, primary screen (AID 1116); conditions: 635 nm fluorescence, higher = more signal
[10] = molecular target: Alpha-bungarotoxin (Bungarus multicinctus) (UniProt P60615); assay: compounds binding labelled alpha-BTX control protein – biochemical, small-molecule microarray, Alexa647 label, 635/667 nm fluorescence, artefact control for SMM control protein annotation, profiling panel (AID 1117); conditions: alpha-BTX-A647 binding fluorescence, higher = more signal
Albumin (Bos taurus) = Albumin (Bos taurus) (UniProt P02769); assay: compounds binding labelled BSA control protein – biochemical, small-molecule microarray, Alexa647 label, 635/667 nm fluorescence, artefact control for SMM control protein annotation, profiling panel (AID 1118); conditions: BSA-A647 binding, fluorescence 635 nm, higher = more signal;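 further: score merges 667 nm emission intensity and signal-to-noise per printed compound spot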
[11] = probe aXIP binding to arrayed compounds – biochemical, NeuroSMM set, 635/667 nm fluorescence, primary screen (AID 1119); conditions: small-molecule microarray, higher = more signal, called active from +8 up or from −8 down;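 further: probe is the protein aXip251-270 applied at 1 µg/mL to compound-printed slides; binding of probe to printed compounds measured as 667 nm fluorescence plus signal to noise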
[12] = probe aNOTCH3 binding on compound microarray – biochemical, small-molecule microarray, 635/667 nm fluorescence, primary screen (AID 1120); conditions: higher = more signal;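 further: probe is a biotin-tagged antibody raised against NOTCH3 rather than NOTCH3 protein; score merges spot fluorescence near 667 nm with spot signal to noise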
[13] = probe aNOTCH2 binding on compound microarray – biochemical, small-molecule microarray, 635/667 nm fluorescence, primary screen (AID 1121); conditions: higher = more signal;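 further: score merges feature fluorescence read at 667 nm with its signal to noise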
[14] = molecular target: Carbonic anhydrase 2 (Homo sapiens) (UniProt P00918); assay: compounds binding carbonic anhydrase 2 – biochemical, small-molecule microarray, Alexa647-labelled CAII, profiling panel (AID 1122); conditions: CAII-A647 binding fluorescence, higher = more signal
[15] = COS7 lysate on small-molecule microarray, probe aHis, 635 nm (AID 1123); conditions: COS7 cell lysate, fluorescence, higher = more signal;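 further: z-score combines 667nm fluorescence intensity with signal-to-noise per printed compound spot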
[16] = probe aLAP1 signal on lysate-treated microarray – cell lysate, small-molecule microarray, COS7 lysate, primary screen (AID 1124); conditions: probe aLAP1, fluorescence, higher = more signal;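 further: lysate comes from COS7 cells expressing LAP1 and is applied at 0.3 µg/mL; score merges spot fluorescence near 667 nm with signal-to-noise over triplicate slides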
Sam68 (KHDRBS1) = assay: compounds binding KHDRBS1 protein – biochemical, small-molecule microarray, 635 nm fluorescence, primary screen (AID 1125); conditions: higher = more signal;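 further: score merges 667 nm channel intensity with signal to noise over triplicate slides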
[17] = tested on: Chordin-like protein 2 (CHRDL2); assay: compounds binding chordin-like 2 – biochemical, small-molecule microarray, 635 nm fluorescence, primary screen (AID 1126); conditions: fluorescence 635 nm, higher = more signal;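 further: printed compound slides probed with Chrdl2 protein at 4 µg/mL for 1 h at 4 C; score merges 667 nm emission intensity with signal to noise over three replicate slides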
[18] = molecular target: Concanavalin-A (Canavalia ensiformis) (UniProt P02866); assay: compounds binding concanavalin A lectin – biochemical, small-molecule microarray, Alexa647 label, 635 nm, artefact control for SMM control protein annotation, primary screen (AID 1127); conditions: ConA-A647 binding fluorescence, higher = more signal;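 further: z combines 667 nm emission intensity with signal-to-noise across three replicate slides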
Sequence of Concanavalin-A (Canavalia ensiformis) (P02866 whole entry, looked up): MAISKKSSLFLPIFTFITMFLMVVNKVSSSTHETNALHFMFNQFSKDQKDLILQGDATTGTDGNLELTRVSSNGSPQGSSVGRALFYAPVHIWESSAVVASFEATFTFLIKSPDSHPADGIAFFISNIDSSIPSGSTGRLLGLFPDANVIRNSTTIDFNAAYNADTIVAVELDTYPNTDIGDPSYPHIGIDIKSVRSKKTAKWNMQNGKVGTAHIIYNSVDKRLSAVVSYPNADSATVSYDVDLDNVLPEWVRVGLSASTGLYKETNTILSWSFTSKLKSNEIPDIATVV

Sequence of Albumin (Bos taurus) (P02769 whole entry, looked up): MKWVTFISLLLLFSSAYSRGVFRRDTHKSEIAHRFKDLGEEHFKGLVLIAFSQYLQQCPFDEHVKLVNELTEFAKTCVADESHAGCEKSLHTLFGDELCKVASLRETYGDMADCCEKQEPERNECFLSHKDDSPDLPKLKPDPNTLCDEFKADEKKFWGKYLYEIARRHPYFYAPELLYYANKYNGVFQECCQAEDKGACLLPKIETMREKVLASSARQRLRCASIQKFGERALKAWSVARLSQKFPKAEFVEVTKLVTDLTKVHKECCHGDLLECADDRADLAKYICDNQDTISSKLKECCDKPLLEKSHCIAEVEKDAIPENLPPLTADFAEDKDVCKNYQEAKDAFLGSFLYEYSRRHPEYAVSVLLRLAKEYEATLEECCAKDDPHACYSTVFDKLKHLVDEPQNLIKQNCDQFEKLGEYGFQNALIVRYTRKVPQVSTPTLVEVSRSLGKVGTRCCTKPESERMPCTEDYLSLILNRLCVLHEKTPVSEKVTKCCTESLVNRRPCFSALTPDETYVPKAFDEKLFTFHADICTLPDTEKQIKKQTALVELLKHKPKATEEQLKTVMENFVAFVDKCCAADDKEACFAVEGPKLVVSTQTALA
Sequence of Torsin-1A-interacting protein 1 (Homo sapiens) (Q5JTV8 whole entry, looked up): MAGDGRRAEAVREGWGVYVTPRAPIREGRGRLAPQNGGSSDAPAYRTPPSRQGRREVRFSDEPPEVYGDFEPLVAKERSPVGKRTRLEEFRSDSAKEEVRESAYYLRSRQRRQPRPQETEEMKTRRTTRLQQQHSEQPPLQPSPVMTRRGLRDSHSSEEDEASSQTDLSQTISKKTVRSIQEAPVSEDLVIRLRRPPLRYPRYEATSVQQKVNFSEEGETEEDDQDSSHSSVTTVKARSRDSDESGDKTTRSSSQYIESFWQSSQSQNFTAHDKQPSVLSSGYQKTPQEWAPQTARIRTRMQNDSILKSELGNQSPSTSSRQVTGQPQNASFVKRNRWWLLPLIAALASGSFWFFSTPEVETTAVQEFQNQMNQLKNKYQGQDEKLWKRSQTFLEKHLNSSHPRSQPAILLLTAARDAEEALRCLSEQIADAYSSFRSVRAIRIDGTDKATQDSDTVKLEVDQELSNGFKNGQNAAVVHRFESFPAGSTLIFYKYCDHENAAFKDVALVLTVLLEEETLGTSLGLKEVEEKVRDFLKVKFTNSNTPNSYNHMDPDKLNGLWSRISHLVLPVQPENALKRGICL
Sequence of Alpha-bungarotoxin (Bungarus multicinctus) (P60615 whole entry, looked up): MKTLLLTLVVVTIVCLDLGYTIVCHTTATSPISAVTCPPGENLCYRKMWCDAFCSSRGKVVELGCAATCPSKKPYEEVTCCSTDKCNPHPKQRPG
Sequence of Left-right determination factor 2 (Homo sapiens) (O00292 whole entry, looked up): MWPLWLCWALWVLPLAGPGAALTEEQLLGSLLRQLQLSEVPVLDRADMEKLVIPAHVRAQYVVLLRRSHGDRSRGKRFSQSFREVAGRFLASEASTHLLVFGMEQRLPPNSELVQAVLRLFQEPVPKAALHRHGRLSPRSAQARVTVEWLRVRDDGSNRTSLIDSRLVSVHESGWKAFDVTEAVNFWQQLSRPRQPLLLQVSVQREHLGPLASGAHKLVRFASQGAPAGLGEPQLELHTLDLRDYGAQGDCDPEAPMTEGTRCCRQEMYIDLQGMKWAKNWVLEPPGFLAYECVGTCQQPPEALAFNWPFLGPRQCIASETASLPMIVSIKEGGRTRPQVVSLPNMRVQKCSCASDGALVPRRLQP

Compound	composite z-score [1]	z-score [2]	composite z-score [3]	composite z-score [4]	composite z-score [5]	composite z-score [6]	composite z-score [7]	composite z-score [8]	composite z-score [9]	composite z-score [10]	composite z-score (Albumin (Bos taurus))	composite Z-score [11]	composite z-score [12]	composite z-score [13]	composite z-score [14]	composite z-score [15]	composite z-score [16]	composite z-score (Sam68 (KHDRBS1))	composite z-score [17]	composite z-score [18]
C=C(C(=O)CC[C@@H](OC(=O)c1ccccc1-c1ccccc1C(=O)O)c1cccc(OCCO)c1)C(C)C	-0.635	-3.06	0.706	-0.367	-0.692	-0.129	-0.0396	-0.248	3.26	-0.11	-0.757	-0.88 (inactive)	0.107	-0.0402	0.555	0.139	1.2	0.152	1.26	-0.539
CCCCCCCCCCC(O)C1C=CC2C(=O)N(C)C(=O)C2N1Nc1ccccc1 (stereo not given)	0.164	-0.28	-2.42	0.194	1.19	-0.252	-0.121	0.101	0.504	-0.868	0.0703	0.636 (inactive)	-0.0975	-0.271	-0.0594	0.907	0.478	-1.52	-1.84	-0.834
CCN1C(=O)C2CC(=O)C3C(CN(S(=O)(=O)c4ccc(C)cc4)C3c3ccc(C)cc3)C2C1=O (stereo not given)	-1.69	-2.44	0.015	1.85	0.495	-0.0269	0.749	0.685	1.08	-0.344	0.449	0.37 (inactive)	0.0282	-0.108	0.75	2.05	1.11	0.768	-0.99	0.99
COc1ccc([Si](C)(C)[C@H]2[C@H](CC(=O)N(CCO)Cc3ccccc3)O[C@@]3(C(=O)N(Cc4ccc(N5C(=O)c6cccc7cccc5c67)cc4)c4ccccc43)[C@@H]2C)cc1	1.28	-3.78	0.544	0.605	0.103	0.0495	0.19	0.945	0.869	0.753	0.0079	0.0959 (inactive)	0.376	-0.0928	0.593	1.52	0.801	0.747	0.71	1.16
CCOC(=O)C=C1C[C@@H](c2cccc([N+](=O)[O-])c2)O[C@@H](c2cccc([N+](=O)[O-])c2)O1	0.478	-1.96	0.584	1.68	0.966	0.0289	0.317	1.64	0.785	1.05	0.817	0.636 (inactive)	0.13	-0.125	0.425	2.07	0.863	1.32	0.338	1.1
C[C@]1(C(=O)NCC(F)(F)F)c2ccccc2C(=O)N(Cc2cc(C(F)(F)F)cc(C(F)(F)F)c2)[C@H]1c1ccc(CO)cc1	0.454	-0.1	-0.544	-0.136	0.331	-0.0346	-0.0146	0.231	0.173	0.342	0.154	0.196 (inactive)	-0.154	-0.0226	0.306	1.11	0.108	0.1	-0.404	-0.522
C=C(CC1([C@@H](NP(=O)(c2ccccc2)c2ccccc2)[C@H]2C[C@@H]2CCCC)CC1)c1cccc(OC)c1	0.812	-1.79	-0.872	1.48	0.691	0.103	0.313	1.46	0.182	-0.306	0.615	0.107 (inactive)	0.222	0.119	0.334	1.86	-0.151	-0.176	-1.06	0.506
CC(C)(C)OC(=O)CC[C@@]1(C(=O)N2CCOCC2)N=C(c2ccc(OCCCO)cc2)O[C@@H]1c1ccccc1CN=[N+]=[N-]	1.46	0.265	0.0254	2.04	0.742	0.281	0.0875	2.13	3.31	0.986	0.966	1.31 (inactive)	0.144	0.23	0.829	3.77	0.86	1.29	-0.406	1.09
[N-]=[N+]=Nc1ccccc1C[C@]1(C(=O)N2CCCCC2)N=C(c2ccc(OCCCO)cc2)O[C@H]1c1ccccc1	-0.0987	-2.42	0.0344	1.8	0.727	0.0101	0.202	-0.544	0.824	1.93	0.737	-0.399 (inactive)	0.196	0.179	0.708	1.52	0.121	1.31	-0.249	1.18
CC(C)c1ccc(NN2C(C(O)C3CCCCC3)C=CC3C(=O)N(c4ccccc4)C(=O)C32)cc1 (stereo not given)	0.324	-0.482	0.176	2.23	0.842	0.0219	-0.144	0.302	0.678	1.9	0.98	0.637 (inactive)	0.286	0.0836	0.632	1.78	0.948	1.31	-0.261	1.14
C=CC[C@]1(C(=O)NCCN2CCOCC2)N=C(c2ccc(OCCCO)cc2)O[C@H]1c1ccccc1	1.35	-0.633	0.66	0.0631	-0.442	0.212	0.398	-0.103	1.24	0.429	-0.051	0.0999 (inactive)	0.0813	0.0564	0.703	1.51	0.601	1.18	0.708	0.469
COc1ccc([Si](C)(C)[C@H]2[C@H](CC(=O)N3CCC[C@H]3CO)O[C@@]3(C(=O)N(C)c4c(Br)cc(C)cc43)[C@@H]2C)cc1	1.45	-2	0.946	0.783	0.339	1.19	1.28	0.241	0.128	1.26	0.824	3.93 (inactive)	0.189	0.503	0.81	2.52	0.548	1.3	1.38	1.19
CC(C)(C)OC(=O)CC[C@]1(C(=O)N2CCOCC2)COC(c2ccc(OCCCO)cc2)=N1	1.3	0.266	-0.325	0.922	1.03	-0.124	0.184	-0.283	1.13	-0.31	0.947	-0.124 (inactive)	-0.0387	-0.129	0.853	2.85	-0.494	0.836	-1.17	0.0647
CC[C@@H](O[Si](C#C[Si](C(C)C)(C(C)C)C(C)C)(C(C)C)C(C)C)c1cn([C@H](C)c2ccccc2)nn1	0.818	-0.772	0.435	-0.273	-0.0786	-0.0758	0.0637	-0.28	0.651	0.188	-0.605	0.515 (inactive)	-0.016	-0.171	0.0757	0.365	0.369	0.71	0.26	0.364
CC(C)c1ccc(NN2C(C(O)C3=C[C@H]4C[C@@H](C3)C4(C)C)C=CC3C(=O)N(c4ccccc4)C(=O)C32)cc1 (stereo not given in full)	0.796	-0.637	0.368	2.46	0.977	0.0403	0.907	2.06	1.54	1.64	0.97	0.378 (inactive)	0.333	0.248	0.662	2.04	1.09	1.17	0.4	1.12
CC1CC/C=C\[C@H]2OC34C=CCN(CCN5CCOCC5)C(=O)[C@H]3N(C(CO)C(C)C)C(=O)[C@@H]4C2C(=O)O1 (stereo not given in full)	0.0179	-0.278	-0.0839	-0.388	-1.05	-0.105	0.0469	-0.126	-0.46	-0.157	-0.466	0.769 (inactive)	-0.111	-0.0837	0.854	0.214	1.47	0.889	-0.571	0.475
CCCCC(=C=CC[C@@H](O)c1ccccc1OCCO)C[C@@H](O)c1ccccn1	0.361	-1.61	-0.139	-0.408	-0.669	-0.113	-0.0904	-0.108	-0.194	0.888	0.043	0.504 (inactive)	-0.0077	-0.197	0.678	0.522	0.137	0.81	0.179	0.287
COCCCNC(=O)[C@]1(Cc2ccccc2CN=[N+]=[N-])N=C(c2ccc(OCCCO)cc2)O[C@@H]1c1ccccc1N=[N+]=[N-]	0.693	-2.06	-0.581	1.27	1.18	0.133	1.16	0.467	0.939	2.35	0.835	-0.217 (inactive)	0.805	0.188	0.525	2.24	0.152	1.34	-0.992	1.05
CCCNC(=O)[C@@]1(Sc2ccc(C)cc2)CC(=O)N(Cc2cc(C(F)(F)F)cc(C(F)(F)F)c2)[C@@H]1c1ccc(CO)cc1	0.156	-1.83	-0.272	-0.159	0.441	-0.0944	-0.291	-0.164	0.443	0.0468	-0.919	-0.0135 (inactive)	-0.163	-0.169	0.504	0.506	-0.0318	-0.528	-1.11	-0.149
COC(=O)[C@H]1N=C(c2ccc(OCCCO)cc2)O[C@H]1c1ccccc1N=[N+]=[N-]	1.05	-1.78	-0.223	0.203	0.28	0.16	0.468	1.29	0.451	1.08	0.177	0.408 (inactive)	0.156	0.273	0.574	2.51	0.285	0.342	0.158	0.656
C=C(COC)C(=O)CC[C@H](OC(C)=O)c1ccccc1OCCO	0.0337	-1.94	-0.0181	-0.714	-1.1	-0.15	-0.223	-0.397	1.59	-0.15	-1.63	-0.743 (inactive)	-0.0343	-0.115	0.662	0.0092	-0.325	0.176	-0.0471	-0.153
